Experimental data: PubChem BioAssay (NCI)
This is part of a sample that, as a whole, favours compounds with a hit. Of some 79,000 tested, about 15% had one in any assay. Activity calls are given as the source filed them. Rule as the data show it: active = growth inhibition above about 70%; inactive = the rest.

Key:
[1] = NCI Yeast Anticancer Drug Screen. Data for the rad50 strain (AID 155);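 also: 0% = growth of vehicle-only cultures of the same strain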; conditions: S. cerevisiae rad50 strain growth inhibition, active compounds read high
Summary of the method: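 DNA repair mutant yeast, compound exposure, growth read-out; inhibition is taken relative to vehicle.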

[2] = NCI Yeast Anticancer Drug Screen. Data for the mec2-1 strain (AID 157); conditions: S. cerevisiae mec2-1 strain, active compounds read high
Summary of the method: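 Vehicle-treated cultures served as reference for growth inhibition of compound-exposed mec2-1 yeast.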

[3] = NCI Yeast Anticancer Drug Screen. Data for the sgs1 mgt1 strain (AID 161);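 also: 0% = growth of cultures given vehicle only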; conditions: S. cerevisiae sgs1 mgt1 strain, active compounds read high
Summary of the method: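 Inhibition of yeast growth, normalised to vehicle-treated controls, is reported for a strain bearing genetic alterations in DNA damage repair.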

[4] = NCI Yeast Anticancer Drug Screen. Data for the cln2 rad14 strain (AID 165);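 also: 0% = growth equal to vehicle treated cultures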; conditions: S. cerevisiae cln2 rad14 strain, active compounds read high
Summary of the method: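 Each compound was tested on cln2 rad14 yeast. Inhibition of growth was calculated against vehicle-exposed controls.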

[5] = NCI Yeast Anticancer Drug Screen. Data for the bub3 strain (AID 167); conditions: S. cerevisiae bub3 mutant strain, active compounds read high
Summary of the method: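 In this screen, a yeast mutant lacking normal mitotic checkpoint function is challenged with compound. Relative growth versus vehicle gives the inhibition value.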

[6] = NCI Yeast Anticancer Drug Screen. Data for the mlh1 rad18 strain (AID 175); conditions: S. cerevisiae mlh1 rad18 strain growth inhibition, active compounds read high
Summary of the method: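 Vehicle-treated cultures served as the reference for growth inhibition in a yeast strain carrying DNA damage repair alterations exposed to each compound.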

[7] = at 5.0 µM (retest, dose inferred, filed as 0.5)
[8] = at 50.0 µM (retest, dose inferred, filed as 5.0)

Measured: growth inhibition

O=C(O)c1ccc2c(O)c3ccccc3c(O)c2c1
active: [1]; [8] 72% | [1]; at 50.0 µM 99.6% | [2]; at 50.0 µM 99.5% | [3]; at 50.0 µM 99.6% | [4]; at 50.0 µM 93.5% | [5]; at 50.0 µM 99.5% | [6]; at 50.0 µM 99.2%
inactive: [1]; [7] 3% | [2]; [7] 1% | [2]; [8] 41% | [3]; [7] 3% | [3]; [8] 52% | [4]; [7] 4% | [4]; [8] 50% | [5]; [7] 21% | [5]; [8] 57% | [6]; [7] 5% | [6]; [8] 65%

CC(=O)Oc1ccccc1N(C(C)=O)S(=O)(=O)c1ccc(C)cc1
active: [1]; [8] 98% | [1]; at 50.0 µM 95.7% | [2]; [8] 99% | [2]; at 50.0 µM 97.5% | [3]; [8] 99% | [3]; at 50.0 µM 96.2% | [4]; [8] 99% | [4]; at 50.0 µM 98.5% | [5]; [8] 99% | [5]; at 50.0 µM 99.2% | [6]; [8] 99% | [6]; at 50.0 µM 98.8%
inactive: [1]; [7] 16% | [2]; [7] 12% | [3]; [7] 11% | [4]; [7] 1% | [5]; [7] -2% | [6]; [7] 34%

O=C1C2CCCC3CCCC(C(=O)N1O)C32 (configuration not stated)
active: [1]; [7] 89% | [1]; [8] 96% | [1]; at 50.0 µM 91.9% | [2]; [7] 90% | [2]; [8] 98% | [2]; at 50.0 µM 93% | [3]; [7] 70% | [3]; [8] 94% | [3]; at 50.0 µM 93.5% | [4]; at 50.0 µM 74.7% | [5]; [7] 93% | [5]; [8] 97% | [5]; at 50.0 µM 92% | [6]; [7] 87% | [6]; [8] 97% | [6]; at 50.0 µM 90.3%
inactive: [4]; [7] 52% | [4]; [8] 69%

CC(=O)N(C1=CC(=O)c2ccccc2C1=O)c1ccc(C)cc1
active: [1]; [8] 99% | [1]; at 50.0 µM 98.4% | [2]; [8] 97% | [3]; [8] 93% | [3]; at 50.0 µM 91.6% | [5]; [8] 94% | [5]; at 50.0 µM 93.5% | [6]; [8] 97%
inactive: [1]; [7] 16% | [2]; [7] 31% | [2]; at 50.0 µM 69.2% | [3]; [7] 36% | [4]; [7] 5% | [4]; [8] 46% | [4]; at 50.0 µM 57.3% | [5]; [7] 37% | [6]; [7] 27% | [6]; at 50.0 µM 58.1%

CC(=O)/C(=C\c1c(Cl)cccc1Cl)C(=O)CCN(C)C
active: [1]; [8] 99% | [1]; at 50.0 µM 75.8% | [2]; [8] 99% | [2]; at 50.0 µM 70.5% | [3]; [8] 99% | [3]; at 50.0 µM 81.6% | [4]; [8] 99% | [5]; [8] 99% | [6]; [8] 99%
inactive: [1]; [7] 18% | [2]; [7] 17% | [3]; [7] 8% | [4]; [7] 25% | [4]; at 50.0 µM 41.2% | [5]; [7] 27% | [5]; at 50.0 µM 65.8% | [6]; [7] 16% | [6]; at 50.0 µM 67.9%

CCCCCCCN(CCCCCCC)CC(=O)NC(=O)c1ccccc1
inactive: [1]; [7] 29% | [2]; [7] 21% | [3]; [7] 23% | [4]; [7] 33% | [5]; [7] 43% | [6]; [7] 26%
active: [1]; [8] 99% | [1]; at 50.0 µM 99.4% | [2]; [8] 98% | [2]; at 50.0 µM 97.2% | [3]; [8] 99% | [3]; at 50.0 µM 99.5% | [4]; [8] 99% | [4]; at 50.0 µM 96.8% | [5]; [8] 99% | [5]; at 50.0 µM 99.3% | [6]; [8] 99% | [6]; at 50.0 µM 99.3%

NS(=O)(=O)c1ccc(NC(=S)/N=C/c2c(O)c3ccccc3[nH]c2=O)cc1
inactive: [1]; [7] 20% | [1]; [8] 55% | [1]; at 50.0 µM 22.4% | [2]; [7] 17% | [2]; [8] 26% | [2]; at 50.0 µM -0.65% | [3]; [7] -29% | [3]; [8] 0% | [3]; at 50.0 µM 25.4% | [4]; [7] 3% | [4]; [8] 7% | [4]; at 50.0 µM -4.25% | [5]; [7] -10% | [5]; [8] -8% | [5]; at 50.0 µM -11.8% | [6]; [7] 21% | [6]; [8] 30% | [6]; at 50.0 µM 27.4%

N#Cc1c(-c2ccc([N+](=O)[O-])cc2)c(C#N)c(=O)n(NS(=O)(=O)c2ccccc2)c1S
inactive: [1]; [7] 35% | [1]; at 50.0 µM 51.8% | [2]; [7] 15% | [3]; [7] 17% | [4]; [7] 46% | [4]; [8] 67% | [4]; at 50.0 µM 40% | [5]; [7] 46% | [5]; at 50.0 µM 61.6% | [6]; [7] 31%
active: [1]; [8] 91% | [2]; [8] 81% | [2]; at 50.0 µM 81.6% | [3]; [8] 88% | [3]; at 50.0 µM 78% | [5]; [8] 87% | [6]; [8] 81% | [6]; at 50.0 µM 78.8%

COc1cc(O)c2c(=O)c3cccc(C)c3[nH]c2c1
active: [1]; [8] 73% | [6]; at 50.0 µM 70%
inactive: [1]; [7] 8% | [1]; at 50.0 µM 2.6% | [2]; [7] -17% | [2]; [8] 28% | [2]; at 50.0 µM 54.9% | [3]; [7] 3% | [3]; [8] 41% | [3]; at 50.0 µM 46.1% | [4]; [7] 14% | [4]; [8] 37% | [4]; at 50.0 µM 49.4% | [5]; [7] 2% | [5]; [8] 54% | [5]; at 50.0 µM 62.6% | [6]; [7] 2% | [6]; [8] 54%
